This is an account of results in PubChem BioAssay (EPA / NIEHS).

Molecules are shown by their SMILES. Results filed as inconclusive are left out. The source made the active and inactive calls. How the source made its calls, unless noted: active means hit-call score of the fitted dose curve at least 0.9, where 1 is the maximum; inconclusive means response in the unintended direction; inactive means score below 0.9.

The test system of assay [1] is turtle Thyroid Hormone Receptor, alpha (TRa), gene 101949057. In words: ATG_trTRa_XSP2: Attagene TRANS-FACTORIAL Multi-Species (XSP1) HepG2 Assay for turtle Thyroid Hormone Receptor, alpha (TRa) (AID 2283834).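 Further: hits raise reporter mRNA over the DMSO baseline so AC50 marks activators.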 In a few lines: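 HepG2 cells transiently transfected with GAL4-UAS reporter units for chimeric turtle TRa-Gal4; mRNA measured 24 h after dosing by RT-PCR and capillary electrophoresis fluorescence, gain of signal fitted against DMSO.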

For assay [2], the target named is frog Thyroid hormone Receptor alpha (TRa), thra-a (gene 397942) (UniProt P15204). In words: ATG_frTRa_XSP2: Attagene TRANS-FACTORIAL Multi-Species (XSP2) HepG2 Assay for frog Thyroid hormone Receptor alpha (TRa) (AID 2283839). Summed up:
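HepG2 transiently transfected with multiplexed GAL4-UAS reporters driven by frog TRa-Gal4 chimeras; 24 h chemical exposure. Reporter mRNA quantified by RT-PCR, FAM labelling, HpaI digestion and capillary electrophoresis; gain of signal versus DMSO.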

Assay [3] addresses human Thyroid hormone Receptor alpha (TRa), THRA (gene 7067) (UniProt P10827). In words: ATG_hTRa_XSP2: Attagene TRANS-FACTORIAL Multi-Species (XSP2) HepG2 Assay for human Thyroid hormone Receptor alpha (TRa) (AID 2283838). Summed up:
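HepG2 cells transiently transfected with multiplexed GAL4-UAS reporter units and exogenous NR-GAL4 chimeras; 24 h chemical exposure with 3 nM 6-alpha-fluorotestosterone and 1.5 nM norgestrel present. Reporter mRNA measured by RT-PCR, FAM labelling, HpaI digestion, capillary electrophoresis; gain-of-signal versus DMSO.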

Assay [4] deals with human Thyroid hormone Receptor beta (TRb), THRB (gene 7068) (UniProt P10828). In words: ATG_hTRb_XSP2: Attagene TRANS-FACTORIAL Multi-Species (XSP2) HepG2 Assay for human Thyroid hormone Receptor beta (TRb) (AID 2283840).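 Further: actives raise reporter mRNA so potency reflects agonist-like gain of signal.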 In a few lines: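 HepG2 transiently transfected with a multi-species panel including a human TRb–Gal4 chimera driving Gal4-UAS reporters; medium contained 3 nM 6-alpha-fluorotestosterone and 1.5 nM norgestrel. 24 h dosing; RT-PCR/capillary electrophoresis readout; positive-direction fit vs DMSO.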
Chain of human Thyroid hormone Receptor beta (TRb), THRB (gene 7068) (P10828 whole entry, looked up, the tested form may be a part): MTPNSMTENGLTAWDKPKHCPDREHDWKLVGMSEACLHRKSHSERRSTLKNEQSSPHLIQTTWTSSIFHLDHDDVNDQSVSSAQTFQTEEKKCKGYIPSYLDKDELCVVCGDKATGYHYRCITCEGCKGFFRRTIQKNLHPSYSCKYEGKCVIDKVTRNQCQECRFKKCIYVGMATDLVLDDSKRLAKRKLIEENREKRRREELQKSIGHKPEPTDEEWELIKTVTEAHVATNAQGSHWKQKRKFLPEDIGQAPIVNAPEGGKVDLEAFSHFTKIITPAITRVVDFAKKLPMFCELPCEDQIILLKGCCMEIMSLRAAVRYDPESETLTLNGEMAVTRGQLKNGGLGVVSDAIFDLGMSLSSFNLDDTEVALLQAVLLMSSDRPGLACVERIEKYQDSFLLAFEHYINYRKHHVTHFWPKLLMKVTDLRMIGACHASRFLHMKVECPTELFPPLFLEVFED

Assay [5] is described as follows: ATG_XTT_Cytotoxicity_XSP2: Cytotoxicity Assessment in the Attagene TRANS-FACTORIAL Multi-Species (XSP2) HepG2 Assay (AID 2283837). Summed up: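 HepG2 cells, transiently transfected with multiple reporter constructs, exposed to chemical for 24 h. Cell number assessed with XTT fluorescence read-out; loss of signal fitted relative to DMSO.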
A short description of assay [6]: CEETOX_H295R_ANDR_noMTC: CeeTox H295R High-throughput Steroidogenesis Assay for Androstenedione (ANDR), maximum tolerated concentration (MTC) filtered results only (AID 2283915; active means hit-call score of the fitted dose curve at least 0.9, where 1 is the maximum; inactive means score below 0.9). The conditions noted are these: actives raise or lower the signal. Summed up: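 H295R cells, passage 10 or below, prestimulated 48 h with 10 uM forskolin, then exposed 48 h to chemical in 0.1% DMSO. Medium androstenedione extracted with MTBE, quantified by HPLC-MS/MS; concentrations not MTC-filtered; bidirectional fit versus DMSO.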

The nature of assay [7]: CEETOX_H295R_ESTRADIOL_noMTC: CeeTox H295R High-throughput Steroidogenesis Assay for Estradiol, maximum tolerated concentration (MTC) filtered results only (AID 2283919; active means hit-call score of the fitted dose curve at least 0.9, where 1 is the maximum; inactive means score below 0.9). The conditions noted are these: actives raise or lower the signal. On the procedure:
CEETOX_H295R is a cell-based, multiplexed-readout assay that uses H295R, a human adrenal gland cell line, with measurements taken at 48 hours after chemical dosing in a 96-well plate.CEETOX_H295R_ESTRADIOL_noMTC is one of 12 assay component(s) measured or calculated from the CEETOX_H295R assay (11 hormones and 1 viability assay). It is designed to make measurements of hormone induction, a form of inducible reporter, as detected with absorbance signals by HPLC-MS-MS technology. The concentrations for these components have not been pre-filtered for the maximum tolerated concentration (MTC) based on the MTT assay (_noMTC).Data from the assay component CEETOX_H295R_ESTRADIOL_noMTC was analyzed into 1 assay endpoint. This assay endpoint, CEETOX_H295R_ESTRADIOL_noMTC, was analyzed with bidirectional fitting relative to DMSO as the negative control and baseline of activity. […]
Cell culture and media preparation procedures were conducted in accordance with OECD Test No. 456 guidelines, with minor modifications. […] For steroid quantification, media samples were shipped to OpAns, LLC (Durham, NC) on dry ice, and samples were thawed to room temperature prior to liquid-liquid extraction. […] Steroid hormones were separated by HPLC, eluted using a reverse phase C18 gradient with electrospray positive ionization, followed by quantification by tandem mass spectrometry (MS/MS). […]

By AC50 is commonly meant the concentration at which the activity in the assay is half-maximal.

Chain of frog Thyroid hormone Receptor alpha (TRa), thra-a (gene 397942) (P15204 whole entry, looked up, the tested form may be a part): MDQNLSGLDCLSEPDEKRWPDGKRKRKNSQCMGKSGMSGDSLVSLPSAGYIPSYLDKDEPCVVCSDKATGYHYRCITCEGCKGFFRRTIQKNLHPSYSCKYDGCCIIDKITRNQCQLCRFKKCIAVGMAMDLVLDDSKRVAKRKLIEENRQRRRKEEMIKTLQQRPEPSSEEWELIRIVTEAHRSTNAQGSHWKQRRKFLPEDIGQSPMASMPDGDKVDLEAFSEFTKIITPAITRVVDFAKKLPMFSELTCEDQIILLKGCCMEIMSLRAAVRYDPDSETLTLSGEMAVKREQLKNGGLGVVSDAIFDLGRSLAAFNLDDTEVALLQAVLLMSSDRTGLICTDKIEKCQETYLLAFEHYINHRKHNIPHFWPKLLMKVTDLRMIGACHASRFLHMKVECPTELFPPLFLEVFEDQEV
Chain of human Thyroid hormone Receptor alpha (TRa), THRA (gene 7067) (P10827 whole entry, looked up, the tested form may be a part): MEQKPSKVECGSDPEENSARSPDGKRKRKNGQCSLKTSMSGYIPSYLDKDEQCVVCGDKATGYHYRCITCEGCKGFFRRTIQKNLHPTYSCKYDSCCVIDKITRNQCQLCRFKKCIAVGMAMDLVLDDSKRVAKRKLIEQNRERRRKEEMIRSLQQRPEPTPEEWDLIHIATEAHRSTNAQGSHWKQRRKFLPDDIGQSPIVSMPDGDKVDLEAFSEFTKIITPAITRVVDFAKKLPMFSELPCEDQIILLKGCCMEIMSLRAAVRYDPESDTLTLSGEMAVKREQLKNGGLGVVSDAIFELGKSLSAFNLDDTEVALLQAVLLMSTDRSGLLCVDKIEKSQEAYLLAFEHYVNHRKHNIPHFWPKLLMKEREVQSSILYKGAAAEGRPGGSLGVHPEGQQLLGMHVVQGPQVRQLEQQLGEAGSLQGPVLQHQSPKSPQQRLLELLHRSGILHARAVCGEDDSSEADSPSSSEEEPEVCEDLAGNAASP

Regarding `CC(=O)[C@@]1(O)CC[C@H]2[C@@H]3CCC4=CC(=O)CC[C@]4(C)[C@H]3CC[C@@]21C`, the result in assay [1] and in assay [2] was inactive.
As for `Cc1c(C)c2c(c(C)c1O)CCC(C)(COc1ccc(CC3SC(=O)NC3=O)cc1)O2` (configuration not stated), the outcome in assay [1], in assay [3], in assay [2] and in assay [4] was inactive.
For `CCN(CC)CCOc1ccc(C(=C(Cl)c2ccccc2)c2ccccc2)cc1`, in assay [5], the half-maximal activity concentration (AC50) was 34 µM (active). In addition, the result in assay [4] was inactive.
Consider `Nc1nc(=S)c2[nH]cnc2[nH]1`, for which the concentration at half-maximal activity (AC50) in assay [6] is 77 µM (active). Further, in assay [7], the compound was classed as inactive.
Turning to `O=C(Oc1ccccc1)c1cccc(C(=O)Oc2ccccc2)c1`, the compound was called inactive in assay [6].
For the compound `NC(=Nc1ccccc1)Nc1ccccc1`, the call in assay [7] was inactive.
